The text below walks through data of PubChem BioAssay AID2732 (Emory University Molecular Libraries Screening Center, 2010).

Screen size: about 220,000 compounds; about 8,200 (3.7%) were called active.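 How the source made its calls: active means compounds that reduced the stress-induced luciferase reporter signal by more than about 70% of percent inhibition (limit read from the data); inactive means the rest.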 For the sample, actives were picked, then their nearest neighbours and some compounds at random.

The term inhibition denotes the relative decrease from the control value, in per cent.

The test in a line: inhibitors of CHOP promoter induction, primary screen, cell-based, unfolded protein response, luciferase reporter (AID 2732).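 Further: 0% = tunicamycin plus vehicle and 100% = wells without tunicamycin.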 To be noted: CHO-K1 CHOP-promoter luciferase, tunicamycin-induced, 15-18 h; at 10 µM; stronger effect = higher value. For orientation: In a reporter assay the amount or activity of a reporter protein is the signal.
As for `COC(=O)C(C)Sc1nc2c(c(=O)n(C)c(=O)n2C)n1Cc1cccc(C)c1` (stereo not given), the inhibition was 11.8% (inactive).
The same measure for `FC(F)(F)c1ccc(-n2cn[nH]c2=S)cc1`: 9.71% (inactive); for `COc1ccccc1CNC(=O)c1ccc(SC)cc1OC`: 2.76% (inactive); for `Cc1cccc(NC(=O)c2nnn(-c3cccc(C(F)(F)F)c3)c2N)c1`: 70.6% (active).
With `O=C(Nc1ccccc1)Nc1ccc(C(F)(F)F)cn1` the figure was -1.82% (inactive).
The same measure for `CC(C)(C)C(=O)c1cnc(Nc2ccccc2)s1`: 4% (inactive); for `COC(=O)c1ccccc1OCC(=O)N1CCN(c2ccc(Cl)cc2)CC1`: 22.2% (inactive); for `CCCCN1C(=O)/C(=C/C=C2/C=Cc3ccccc3N2CC)SC1=S`: 70.5% (active).
With `Nc1nc(NCC2CCCO2)nc(Nc2ccccc2F)c1[N+](=O)[O-]` (stereo not given), the inhibition is 12.4% (inactive).
With `CN(C)/C=C(/C(=O)c1ccc(Cl)c(Cl)c1)c1nnnn1-c1ccccc1` the figure was -4.76% (inactive); with `CCCC(=O)Nc1nnc(-c2ccccc2)o1`, 0.67% (inactive); with `CCOC(=O)CN1CCC(c2ccccc2)CC1`, 8.89% (inactive).
The same measure for `CC12CCC(C(=O)N3CCN(c4ncccn4)CC3)(c3nc4ccccc4nc31)C2(C)C` (stereo not given): 81.3% (active).
The same measure for `O=C(Cc1ccccc1)N1N=C(c2ccncc2)CC1(O)C(F)(F)F` (stereo not given): 4.37% (inactive).
As for `CC(=O)c1cc(NC(=O)c2ccccc2)c(=O)oc1/C=C/N(C)C`, the inhibition was 11.8% (inactive).
Regarding `O=C(COC(=O)c1ccc(S(=O)(=O)Nc2ccccc2)cc1)NCC1CCCO1` (stereo not given), the inhibition is 0.29% (inactive).
For `C=CCC(Nc1ccccc1)c1cccc(OC)c1OC` (stereo not given), the inhibition is 29.3% (inactive).
As for `COc1ccc(CCNC(=O)C2CC3Cn4c(nc5cc(C)c(C)cc54)C3N2C)cc1` (stereo not given), the inhibition was -11.2% (inactive).
On to `Cc1ccc(C(c2nnnn2CS(=O)(=O)c2ccc(C)cc2)N2CCC(C(N)=O)CC2)cc1` (stereo not given), for which the inhibition is 33.9% (inactive).
The same measure for `Cc1ccc(N2C(=O)CC(Nc3cccc4ccccc34)C2=O)cc1` (stereo not given): 74.7% (active); for `O=C(O)C(F)(F)C(NCc1ccccc1)c1ccccc1` (stereo not given): -11.7% (inactive); for `COC(=O)CSc1nccc(-c2cccs2)n1`: -10.9% (inactive).
The same measure for `Cn1nccc1NC(=O)Nc1ccc(OC(F)(F)F)cc1`: 0.64% (inactive); for `O=C(CC(=O)Nc1ccc(Cl)c(Cl)c1)N/N=C/c1ccc(O)cc1`: 23.4% (inactive); for `COCCN(Cc1cc2cc3c(cc2nc1Cl)OCO3)C(=O)c1cccc(C)c1`: 27.4% (inactive).
For `CCc1nc2sc3c(Cl)ncnc3c2c2c1CCCC2`, the inhibition was -17.1% (inactive).
With `O=C(c1ccccc1)c1ccc2nc(N3CCCCC3)c3nncn3c2c1` the figure was 19.1% (inactive); with `CC#CC[N+](C)(C)CCCCCC`, -9.84% (inactive).
Turning to `COc1ccc(CS(=O)/C(Cl)=C(/Cl)C(=O)Nc2ccc(OC)nc2)cc1` (stereo not given), the inhibition is 107% (active).
In the case of `C/C=C\C=C\C(=O)N1CC2(CC(c3cccc(NC(=O)/C(C)=C\C)c3)=NO2)C[C@H]1C(N)=O` (stereo not given in full), the inhibition was -9.78% (inactive).
With `CCOC(=O)c1c(NC(=S)Nc2ccccc2C)sc2c1CCC2` the figure was 34.1% (inactive); with `COc1ccc(CN2C(=O)C(C)S/C2=N/N=C/c2ccco2)cc1` (stereo not given), 5.76% (inactive).
With `O=C(Cc1ccccc1)Nc1c(Cl)ccc2nsnc12` the figure was -1.48% (inactive).
The same measure for `O=[N+]([O-])c1c(NCCO)cc(Sc2nc3ccccc3s2)c2nonc12`: 108% (active); for `O=C(O)Cc1csc(NC(=O)CSc2nnnn2-c2ccc(O)cc2)n1`: -5.01% (inactive); for `O=c1c2ccccc2nc2n1C1(CCCCC1)Cc1ccccc1-2`: -15.6% (inactive).
As for `Cc1cc(N2CCN(C)CC2)nc2ccc(NC(=S)N3CCOCC3)cc12`, the inhibition was 2.29% (inactive).
`Cc1ccc(-n2ncc3c(=O)[nH]cnc32)c(C)c1`: the inhibition was 31.6% (inactive).
`COC(=O)c1cc(Cl)c(NC(=O)c2ccco2)cc1OC`: the inhibition is -8.18% (inactive).
With `O=C(Nc1ccccc1N1CCN(C(=O)c2ccccc2)CC1)c1ccc2c(c1)OCO2` the figure was 40% (inactive); with `CCc1c(C)nc(N2CCN(Cc3ccccc3)CC2)[nH]c1=O`, 80% (active); with `Cc1ccc(/C=N/NC(=O)CSc2ccccn2)o1`, -0.26% (inactive).
With `COc1ccc2[nH]c(C(=O)Nc3ccccc3Cl)cc2c1` the figure was 2.73% (inactive); with `CCn1c(C(C)NC(=O)c2ccc(C)cc2)n[nH]c1=S` (stereo not given), 25.9% (inactive).
With `CN1CCN(c2ccc(S(=O)(=O)N3CCOCC3)cc2NC(=O)CCc2ccccc2)CC1` the figure was -2.84% (inactive); with `O=C1c2cccc3cc(Br)cc(c23)C(=O)N1Nc1ccccc1`, 63.7% (inactive).
Consider `O=C(C[n+]1ccc2c(c1)nnn2-c1ccccc1)c1ccc(Cl)cc1`, for which the inhibition is 34.6% (inactive).
For the compound `O=C(NNS(=O)(=O)c1ccccc1)c1cnn(-c2ccc(Cl)cc2)c1C(F)(F)F`, the inhibition was -3.7% (inactive).
The same measure for `CCOc1ccccc1C(=O)NCCCn1ccnc1`: -4.75% (inactive).
With `NS(=O)(=O)c1ccc(CNC(=O)c2cnccn2)cc1` the figure was -3.79% (inactive).
With `Cc1n[nH]c(=S)n1/N=C/c1ccc(Br)o1` the figure was 14.2% (inactive).
For `CCCSc1nc2c(c(=O)n(C)c(=O)n2C)n1Cc1ccc(C)cc1`, the inhibition is 77.2% (active).
With `CCN(CC)S(=O)(=O)c1cc([N+](=O)[O-])ccc1N=Nc1c(O)n(C)c2ccccc12` the figure was 39.2% (inactive); with `c1ccc(-c2ccnc3nc(-n4cccc4)nn23)cc1`, 7.91% (inactive); with `CC1(C)CC(=O)C=C(Nc2ccccc2)C1`, 5.42% (inactive).
Consider `COc1ccc(C(CCNCc2ccccc2F)c2ccc(F)cc2)cc1` (stereo not given), for which the inhibition was 79.4% (active).
The same measure for `O=C(NC1CC1)c1ccc(-c2ccccc2)cc1`: -3.76% (inactive); for `O=C(Nc1ccc(F)cc1)c1cc2c(s1)CCCC2`: 10.4% (inactive).
Turning to `CSCCC(NS(=O)(=O)c1ccc2c(c1)oc(=O)n2C)C(=O)NCc1ccccc1` (stereo not given), the inhibition was 18.5% (inactive).
The same measure for `CCc1ccccc1N1CN(Cc2ccco2)CNC1=S`: -7.09% (inactive); for `CSc1nc(-c2ccccc2)nc(C(Cl)Cl)n1`: 102% (active).
With `CC(Sc1nc2ccccc2c(=O)n1Cc1ccco1)C(=O)c1ccccc1` (stereo not given) the figure was 16.2% (inactive); with `Cc1ccc(NC(=O)c2nc[nH]c2C(=O)N[C@@H](CCCCNC(=O)OC(C)(C)C)C(=O)OC(C)(C)C)cc1`, 60.9% (inactive).
With `COc1cc(/C=C2/C(=O)ON=C2C)ccc1OCc1ccccc1F` the figure was -26.4% (inactive); with `CC(C)Cn1c(N)c(C(=O)NCc2cccs2)c2nc3ccccc3nc21`, 89% (active).
Take `O=C(Cn1nnc(N2CCCCC2)n1)c1ccc(Cl)c(Cl)c1`: the inhibition was 6.73% (inactive).
With `O=S(=O)(NCc1ccco1)c1cnc(Cl)c(Cl)c1` the figure was -45.5% (inactive).
`COc1ccc(C(=O)C2CCCN(C(=O)c3cnsn3)C2)c(C)c1` (stereo not given): the inhibition was 1.06% (inactive).
The same measure for `COc1ccc(Nc2nc(Cl)nc(NCc3ccco3)n2)cc1`: 85% (active); for `CCC(C)NC(=O)CN(C1CCCCC1)S(C)(=O)=O` (stereo not given): 5.15% (inactive); for `C=C(C)CNC(=S)Nc1ccc(S(=O)(=O)Nc2cnc3ccccc3n2)cc1`: 11.6% (inactive).
Turning to `CS(=O)(=O)N(CC(=O)Nc1ccc(Cl)c(Cl)c1)C1CCCCC1`, the inhibition is 99.8% (active).
The same measure for `Cc1oc(C(N)=O)cc1COc1ccc(C(N)=O)cc1`: 0.47% (inactive); for `c1csc(-c2nnc(COc3ncnc4sccc34)o2)c1`: 4.38% (inactive).
On to `O=C(c1[nH]ncc1-c1ccc(Cl)cc1)C1CO1` (stereo not given), for which the inhibition was -97.8% (inactive).
With `O=C(O)C(c1ccccc1)C1(O)CCCCC1` (stereo not given) the figure was 3.7% (inactive); with `O=C(NNC(=O)c1csc(-c2cccnc2)n1)Nc1ccc(Cl)cc1`, -32.3% (inactive); with `Cn1c(SCC(=O)N/N=C/c2ccc(O)c(O)c2)nc2ccccc21`, -4.19% (inactive).
The same measure for `Cn1cc(/C=C/c2nc3ccccc3c(=O)n2-c2cccc([N+](=O)[O-])c2)c2ccccc21`: 86% (active); for `CCOc1ccccc1C1CC(c2cccc(NS(C)(=O)=O)c2)=NN1C(=O)c1ccccc1` (stereo not given): -2.91% (inactive); for `c1ccc(C2c3[nH]c4ccccc4c3CCN2Cc2cccn2-c2cccnc2)nc1` (stereo not given): -19.1% (inactive).
With `Cc1cccc(OCC(=O)NC(=S)Nc2ccccc2N2CCOCC2)c1` the figure was 47.7% (inactive).
As to `CCC(C)NC(=O)c1c(N)n(/N=C/c2cccs2)c2nc3ccccc3nc12` (stereo not given), the inhibition is 67.4% (inactive).
As for `CCc1ccc(S(=O)(=O)Nc2ccc(C)c(NS(C)(=O)=O)c2)cc1`, the inhibition is 16.4% (inactive).
With `COc1cc(SC)ccc1C(=O)Nc1nc(C)cs1` the figure was 95.2% (active); with `Cc1ccc(NC(=O)Nc2ccccc2)c(Br)c1`, 38.2% (inactive); with `CC(=O)Nc1cccc(-c2cnc3ccccc3n2)c1`, -21.7% (inactive).
With `COc1ccc(NC(=O)/C(C#N)=C\c2cc(OC)c(OCc3ccc(C(=O)O)cc3)cc2Br)cc1` the figure was 103% (active); with `COc1ccc(CCNC(=O)C(=O)Nc2ccc3nc4n(c(=O)c3c2)CCCCC4)cc1OC`, 8.36% (inactive); with `COc1cccc(OC)c1C(=O)Nc1ccc(N2CCCCC2)cc1`, 15.2% (inactive).
With `O=C(NN1C(=O)C2CCCCC2C1=O)c1ccco1` (stereo not given) the figure was 6.45% (inactive); with `CCNc1nc(SCCOc2ccccc2)nc(N(C)C)n1`, 90.8% (active).
As to `Cc1ccc(NNC(=O)C2CCC2)cc1C`, the inhibition is 6.66% (inactive).
With `CNC(=S)NNC(=O)c1ccc(N(C)C)cc1` the figure was -5.96% (inactive); with `COc1ccccc1/C=C/C=N/NC(=O)CN1CCN(Cc2ccccc2)CC1`, 24.4% (inactive).
